Several values for one entry are separate records, joined by “and”; a condition that tells them apart may be missing. Equal values may be shown once. Inconclusive results are not listed. Entries that show only a call come without a potency. Activity calls are given as the source filed them. Unless noted, the call rests on the fitted dose curve.
Potency means the concentration at half of the fitted maximal effect.

Tested on in one assay: not listed separately
The assay can be described thus: cAMP Responsive Elements (CRE) small molecule antagonists, cell-based qHTS assay (AID 1963591; active means well fitted inhibition curve with a large enough effect in the signal ratio in the repeat runs, not every such curve was filed as active; the % refers to the signal ratio). The settings on record: CRE-bla HEK293T, beta-lactamase FRET ratio; series mostly up to 92.4 µM. The method, boiled down: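 qHTS in CRE-bla HEK 293T cells: compound in DMSO, then 0.25 uM NKH477 (final), 3 h at 37 °C/5% CO2; beta-lactamase FRET read-out after 2 h substrate incubation.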
For orientation: In qHTS, concentration-response curves come from the screen itself.
`S=C=NCCc1ccccc1`: the Potency result is “inactive”.
On the same count and under the same terms, the value for `Clc1cc(Cl)c(-c2cc(Cl)c(Cl)cc2Cl)cc1Cl` was “inactive”.
As to `CC1=C2C[C@H]3[C@@H](CC=C4C[C@@H](O)CC[C@@]43C)[C@@H]2CC[C@]12O[C@@H]1C[C@H](C)CN[C@H]1[C@H]2C`, the Potency entry is “inactive”.
Still for that read-out and setting: the value for `Cc1nc2ccccc2c(=O)n1-c1ccccc1Cl` was “inactive”.
Turning to `ClC1=C(Cl)[C@]2(Cl)[C@H]3[C@H]([C@@H]4C=C[C@H]3C4)[C@@]1(Cl)C2(Cl)Cl`, the Potency entry was “inactive”.
The same measure, in the same setting: the value for `CC(C)[C@@H](C(=O)O[C@@H](C#N)c1cccc(Oc2ccccc2)c1)c1ccc(Cl)cc1` was “inactive”.
On the same count and under the same terms, the value for `O=C(Cl)c1ccc(Cl)cc1` was “inactive”; that for `Nc1ccc([N+](=O)[O-])cc1Cl` was “inactive”; that for `CCCCP(CCCC)CCCC` was “inactive”.
On the same count and under the same terms, the value for `ClC1=C(Cl)[C@]2(Cl)[C@H]3[C@H]([C@H]4C=C[C@H]3C4)[C@@]1(Cl)C2(Cl)Cl` was “inactive”; that for `COC(=O)C(c1ccccc1)C1CCCCN1` (stereo unspecified) was “inactive”.
For `CN1C(=O)[C@@H](NC(=O)c2cc3ccccc3[nH]2)N=C(c2ccccc2)c2ccccc21`, the Potency entry is “inactive”.
Same read-out and setting: the value for `O=NN(CCO)CCO` was “inactive”.
Same read-out and setting: the value for `[O-][Br+2]([O-])O` was “inactive”.
With `C[C@@H]1C[C@@H]([C@H](O)CC2CC(=O)NC(=O)C2)C(=O)[C@@H](C)C1`, the Potency was 8.58 µM (active) and 8.3 µM (active) and 2.66 µM (active).
On the same count and under the same terms, the value for `Nc1c(Cl)c(F)nc(OCC(=O)O)c1Cl` was “inactive”.
Still for that read-out and setting: the value for `OC(Cc1ccccc1Cl)(Cn1[nH]cnc1=S)C1(Cl)CC1` (stereo unspecified) was “inactive”; that for `N#CC(C#N)=C(C#N)C#N` was “inactive”.
On the same count and under the same terms, the value for `COCC(C)N(C(=O)CCl)c1c(C)csc1C` (stereo unspecified) was “inactive”; that for `N[C@@H](Cc1ccc(Oc2cc(I)c(O)c(I)c2)c(I)c1)C(=O)O` was “inactive”; that for `CCOc1cc(Oc2ccc(C(F)(F)F)cc2Cl)ccc1[N+](=O)[O-]` was “inactive”.
For `CC(Cc1ccccc1)NCCn1cnc2c1c(=O)n(C)c(=O)n2C` (stereo unspecified), the Potency entry is “inactive”.
On the same count and under the same terms, the value for `CC1(C)C(C(=O)OC(C#N)c2cccc(Oc3ccccc3)c2)C1(C)C` (stereo unspecified) was “inactive”; that for `CCCN(CC1CC1)c1c([N+](=O)[O-])cc(C(F)(F)F)cc1[N+](=O)[O-]` was “inactive”; that for `COc1ccc(Cc2nccc3cc(OC)c(OC)cc23)cc1OC` was “inactive”.
Consider `Brc1ccc(Oc2ccc(Br)cc2Br)c(Br)c1`, for which the Potency entry is “inactive”.

For a further assay, the target named is Beta-2 adrenergic receptor (Homo sapiens) (UniProt P07550). The assay can be described thus: Adrenergic beta2 receptor (ADRB2) small molecule antagonists, cell-based qHTS assay (AID 1963592). Further: nearly all actives have a fitted effect of over 50% in size. The settings on record: CHO-ADRB2 cells, isoproterenol-stimulated cAMP HTRF ratio, 0.5 h; series mostly up to 92.4 µM. The method, boiled down: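 Cells (CHO, stable ADRB2 overexpression) incubated 18-20hr at 37C; compounds added from DMSO; agonist mix (1nM isoproterenol, 100uM IBMX, 25uM Ro-20-1724) added; 0.5hr RT; d2-cAMP and anti-cAMP-cryptate added; 1hr RT; 665/615 nm read.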
Beta-2 adrenergic receptor (Homo sapiens), sequence (P07550 whole entry, looked up): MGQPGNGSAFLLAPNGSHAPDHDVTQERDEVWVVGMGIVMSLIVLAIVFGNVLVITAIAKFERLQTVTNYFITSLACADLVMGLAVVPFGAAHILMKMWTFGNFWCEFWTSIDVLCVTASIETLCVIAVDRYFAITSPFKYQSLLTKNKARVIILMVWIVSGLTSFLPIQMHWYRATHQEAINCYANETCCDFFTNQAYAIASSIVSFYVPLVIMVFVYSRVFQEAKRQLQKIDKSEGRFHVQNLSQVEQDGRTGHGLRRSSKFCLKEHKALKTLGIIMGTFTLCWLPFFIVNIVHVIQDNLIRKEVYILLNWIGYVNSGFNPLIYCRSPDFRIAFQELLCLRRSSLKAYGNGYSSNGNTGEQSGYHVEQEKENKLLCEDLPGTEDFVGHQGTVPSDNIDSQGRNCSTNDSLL
For `S=C=NCCc1ccccc1`, the Potency result is “inactive”.
Take `Clc1cc(Cl)c(-c2cc(Cl)c(Cl)cc2Cl)cc1Cl`: the Potency result is “inactive”.
Same read-out and setting: the value for `CC1=C2C[C@H]3[C@@H](CC=C4C[C@@H](O)CC[C@@]43C)[C@@H]2CC[C@]12O[C@@H]1C[C@H](C)CN[C@H]1[C@H]2C` was “inactive”; that for `Cc1nc2ccccc2c(=O)n1-c1ccccc1Cl` was “inactive”; that for `ClC1=C(Cl)[C@]2(Cl)[C@H]3[C@H]([C@@H]4C=C[C@H]3C4)[C@@]1(Cl)C2(Cl)Cl` was “inactive”.
Take `CC(C)[C@@H](C(=O)O[C@@H](C#N)c1cccc(Oc2ccccc2)c1)c1ccc(Cl)cc1`: the Potency entry is “inactive”.
On the same count and under the same terms, the value for `CCCCOCN(C(=O)CCl)c1c(CC)cccc1CC` was “inactive”; that for `CCCCP(CCCC)CCCC` was “inactive”; that for `CC(C)c1c(CN(C)C(C)Cc2ccccc2)n(C)n(-c2ccccc2)c1=O` (stereo unspecified) was “inactive”.
In the case of `C[C@]12C/C(=C/O)C(=O)C[C@@H]1CC[C@@H]1[C@@H]2CC[C@@]2(C)[C@H]1CC[C@]2(C)O`, the Potency entry was “inactive”.
As to `ClC1=C(Cl)[C@]2(Cl)[C@H]3[C@H]([C@H]4C=C[C@H]3C4)[C@@]1(Cl)C2(Cl)Cl`, the Potency result was “inactive”.
On the same count and under the same terms, the value for `COC(=O)C(c1ccccc1)C1CCCCN1` (stereo unspecified) was “inactive”; that for `CC(=O)[O-].CC(=O)[O-].O.O.[Cd+2]` was “inactive”.
Same read-out and setting: the value for `CN1C(=O)[C@@H](NC(=O)c2cc3ccccc3[nH]2)N=C(c2ccccc2)c2ccccc21` was “inactive”.
The same measure, in the same setting: the value for `CCO[C@H]1O[C@@H]2OC3(C)CC[C@H]4[C@H](C)CC[C@@H]([C@H]1C)[C@@]24OO3` was “inactive”; that for `CCOC(=O)C(Cl)Cc1cc(-n2nc(C)n(C(F)F)c2=O)c(F)cc1Cl` (stereo unspecified) was “inactive”; that for `C[C@H]1O[C@@H](O[C@H]2[C@@H](O)C[C@H](O[C@H]3[C@@H](O)C[C@H](O[C@H]4CC[C@@]5(C)[C@H](CC[C@@H]6[C@@H]5CC[C@]5(C)[C@@H](C7=CC(=O)OC7)CC[C@]65O)C4)O[C@@H]3C)O[C@@H]2C)C[C@H](O)[C@@H]1O` was “inactive”.
Consider `[O-][Br+2]([O-])O`, for which the Potency result is “inactive”.
Still for that read-out and setting: the value for `C[C@@H]1C[C@@H]([C@H](O)CC2CC(=O)NC(=O)C2)C(=O)[C@@H](C)C1` was “inactive”; that for `OC(Cc1ccccc1Cl)(Cn1[nH]cnc1=S)C1(Cl)CC1` (stereo unspecified) was “inactive”.
Same read-out and setting: the value for `N#CC(C#N)=C(C#N)C#N` was “inactive”; that for `CC1COC(Cn2cncn2)(c2ccc(Oc3ccc(Cl)cc3)cc2Cl)O1` (stereo unspecified) was “inactive”; that for `COCC(C)N(C(=O)CCl)c1c(C)csc1C` (stereo unspecified) was “inactive”.
Still for that read-out and setting: the value for `N[C@@H](Cc1ccc(Oc2cc(I)c(O)c(I)c2)c(I)c1)C(=O)O` was “inactive”; that for `CCOc1cc(Oc2ccc(C(F)(F)F)cc2Cl)ccc1[N+](=O)[O-]` was “inactive”.
On to `CC(Cc1ccccc1)NCCn1cnc2c1c(=O)n(C)c(=O)n2C` (stereo unspecified), for which the Potency result was “inactive”.
As for `Cc1ccc([N+](=O)[O-])[c]2c1[O][Hg]2`, the Potency was 29.8 µM (active).
Take `CC1(C)C(C(=O)OC(C#N)c2cccc(Oc3ccccc3)c2)C1(C)C` (stereo unspecified): the Potency result was “inactive”.
On the same count and under the same terms, the value for `C=C(C)C(=O)[O][Sn]([CH2]CCC)([CH2]CCC)[CH2]CCC` was 1.09 µM (active); that for `CCCN(CC1CC1)c1c([N+](=O)[O-])cc(C(F)(F)F)cc1[N+](=O)[O-]` was “inactive”; that for `COc1ccc(Cc2nccc3cc(OC)c(OC)cc23)cc1OC` was “inactive”.
The same measure, in the same setting: the value for `COC1=CC(=O)O[C@@H](/C=C/c2ccc3c(c2)OCO3)C1` was “inactive”; that for `Brc1ccc(Oc2ccc(Br)cc2Br)c(Br)c1` was “inactive”; that for `CC(C)N1C(=O)N(c2ccccc2)CSC1=NC(C)(C)C` was “inactive”.
For the molecule `COC(=O)COc1ccc(Cl)cc1Cl`, the Potency result was “inactive”.

The values are drawn from PubChem BioAssay (Tox21).
